Screening results from PubChem.
In the library only some 4.5% were active in any assay of this set; here they are far more common.
Rpn11 block: Rpn11 (PSMD14) deubiquitinase inhibitors, primary screen, biochemical, fluorescence polarization, uHTS. human 26S proteasome, Ub4-pepOG fluorescence polarization; 20S core pre-blocked with epoxomicin. 26S proteasome non-ATPase regulatory subunit 14 (Homo sapiens), O00487. inhibition, % at 20 µM. AID 588493, 2011. 360,000 compounds, 0.59% hits;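 active = inhibition at 20 µM, scaled to each plate's controls, above about 33%, limit read from the data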
TPT1 inhibitor: Candida albicans TPT1 enzyme inhibitors, primary screen, biochemical, fluorescence polarization | tRNA 2'-phosphotransferase TPT1 (Candida albicans SC5314) | recombinant caTPT1, FP RNA substrate dephosphorylation | inhibition, % at 5 µM | 300,000 compounds, 0.81% hits | AID 1962, 2009;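 active = inhibition above the mean of all tested compounds plus 3 SD, set per screening campaign, cut at about 24% in these data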;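 note: plate controls were DMSO alone for no effect and ferristatin control at 100 nM for full effect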
ZTA DNA inh: ZTA (EBV) inhibition in EBNA-1 counter-screen | inhibition, % at 11 µM | ZTA-DNA binding, fluorescence polarization | 320,000 compounds, 0.15% hits; in the data active = inhibition above about 33%
Target sequence (P03206 whole entry, looked up): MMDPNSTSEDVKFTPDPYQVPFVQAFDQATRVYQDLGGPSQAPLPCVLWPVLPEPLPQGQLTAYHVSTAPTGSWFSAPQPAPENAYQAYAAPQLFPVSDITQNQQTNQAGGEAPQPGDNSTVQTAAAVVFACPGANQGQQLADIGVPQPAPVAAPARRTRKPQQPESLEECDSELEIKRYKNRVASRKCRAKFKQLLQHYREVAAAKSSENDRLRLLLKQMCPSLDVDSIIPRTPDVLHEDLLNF
EBNA-1 inh: EBNA-1 DNA-binding inhibitors, primary screen, biochemical, fluorescence polarization; 300,000 compounds, 0.34% hits; AID 1950, 2009; inhibition, % at 14.8 µM; in the data active = inhibition above about 28%
dFosB act: activators of delta FosB homodimer, primary screen, biochemical, fluorescence polarization, TAMRA-CDK5 oligo, single point | 340,000 compounds, 0.99% hits | activation, % at 25 µM | AID 493131, 2011 | purified delta FosB; percent of positive-control signal above neutral wells | Protein FosB (Mus musculus), P13346;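 active = mean activation above about 17%, with every replicate also reaching it, limit read from the data, passing the limit was not always enough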
NR3A LBD binder: binders of NR3A ligand-binding domain, primary screen, biophysical, differential scanning fluorimetry, uHTS; Glutamate receptor ionotropic, NMDA 3A (GRIN3A) ligand-binding domain; NR3A LBD differential scanning fluorimetry, Tm shift; 0% = protein alone, 100% = glycine-bound protein; Tm shift relative to glycine control, % at 25 µM; 340,000 compounds, 2.5% hits; AID 1259313, 2017;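 active = melting temperature shift of at least 10% of the positive control shift, at one fixed dose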
* marks the source's active call; other numbers are inactive results; ? = inconclusive; . = no result given.

SMILES	Rpn11 block	TPT1 inhibitor	ZTA DNA inh	EBNA-1 inh	dFosB act	NR3A LBD binder
CCC(CC)NC(=O)Nc1ccc(F)c(Cl)c1	2	0	-6	-5	-3	0
CC(=O)c1cc2c(cc1NC(=O)CN1Cc3ccccc3C1=O)OCO2	-7	-1	12	8	14	12*
COc1ccc2oc(C(=O)OCC(=O)Nc3cc(S(=O)(=O)N4CCOCC4)ccc3OC)c(C)c2c1	5	1	-7	-10	1	-2
CCOc1nc(-c2ccc(OC)cc2)ccc1-c1noc(C)n1	-2	2	-3	-8	-8	25*
COc1ccc(NC(=O)c2c(N)cnn2C)cc1	0	-2	-13	-1	2	2
O=C(/C(=C(\O)c1ccccc1)c1nc2ccccc2[nH]1)c1ccccc1	-4	3	-4	-5	-4	3
CCCCS(=O)(=O)N1CCCC(C(=O)Nc2ccc3c(c2)CCC3)C1 (stereo not given)	0	-1	-2	-9	-3	-5
Cc1oc(CC(C)C)cc1C(=O)Nc1cccc2ccccc12	6	1	-7	-8	-3	25*
COc1ccc(C2=CCCC2)c(OC)c1	-2	.	.	.	4	0
CC(C)=CCc1c(O)cc2c(=O)c3ccc(O)cc3oc2c1O	-1	-2	15	6	?	25*
COc1ccc2[nH]c(-c3ccccc3)cc2c1	2	-1	0	7	-5	12*
C=CCNC(=O)c1cc(-c2ccc3c(c2)OCO3)on1	2	-2	4	3	8	1
COc1cccc(OCCOc2ccc(/C=C3/SC(=S)NC3=O)cc2)c1	21	20	18	1	-6	10*
COc1ccc(C(=O)Nn2c(SCc3cccc([N+](=O)[O-])c3)nc3ccccc3c2=O)cc1	4	1	1	-6	-6	17*
CCN(CC)c1ccc(N=Cc2c(C)[nH]c3ccccc23)cc1	1	9	188*	199*	3	-6
COc1ccc(Nc2nc(-c3cccc([N+](=O)[O-])c3)nc3ccccc23)cc1	2	1	-11	4	-6	46*
Oc1c(/C=N/Nc2cccc3cccnc23)ccc2ccccc12	1	-1	-9	0	1	32*
CCN=C1NN=C(c2ccc(C)cc2)CS1	41*	20	18	-4	-10	.
O=C(Nc1ccccc1O)c1ccccc1O	4	1	3	-17	-1	15*
COc1ccc(CCn2c(O)c(C3=c4ccccc4=NC3=O)sc2=S)cc1OC	1	3	-17	-4	4	2
FC(F)Oc1ccc(/C=N/NC(=S)Nc2cc(C(F)(F)F)ccc2Cl)cc1	1	3	-4	-2	6	35*
COc1cc2nc(N(C)C)nc(N)c2cc1OC	-1	-2	7	10	-8	0
O=c1c2ccccc2nc(N/N=C/c2c(O)ccc3ccccc23)n1O	20	1	10	-5	9	12*
O=[N+]([O-])c1ccc2nc(-c3ccncc3)[nH]c2c1	1	-2	17	-3	1	1
Cc1ccc(O)c(NC(=O)CSc2n[nH]c(-c3ccccc3)n2)c1	-9	-1	8	11	2	34*
COc1ccc(CC(=O)N/N=C(\C)CC(=O)Nc2ccc(N(C)C)cc2)cc1OC	-5	-2	-1	-8	-9	-2
COc1ccc(-c2nnc(SCc3c(C)noc3C)o2)cc1	-2	0	-2	-9	0	0
COc1ccc(CC(=O)Nc2cccc(-c3ccc4nnc(C)n4n3)c2)cc1	1	-2	9	-5	73*	-1
COc1cccc(OC)c1C(=O)Nc1nc(COc2ccccc2)cs1	6	1	19	0	-25	23*
CC(C)(C)OC(=O)NC(CO)c1cn([C@@H](Cc2cc3ccccc3[nH]2)C(=O)N2CCN(C(=O)OC(C)(C)C)CC2)nn1 (stereo not given in full)	5	-1	6	4	-14	-3
